pPAFAH FP inh – pPAFAH enzyme inhibitors, primary screen, biochemical, fluorescence polarization, human; Platelet-activating factor acetylhydrolase (Homo sapiens), Q13093; recombinant pPAFAH, FP-rhodamine probe fluorescence polarization; inhibition, % at 3.39 µM; 330,000 tested, 1.5% active;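 active = inhibition above the mean inhibition across the screen plus 3 SD, cut at about 25% in these data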;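 note: inhibitors block binding of the rhodamine activity-based probe so polarization drops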
Fam108B inh – mouse Fam108B serine hydrolase inhibitors, primary screen, counter-screen for RBBP9 inhibitor project, biochemical, fluorescence polarization; inhibition, % at 9.51 µM; 300,000 tested, 0.33% active; recombinant Fam108B, FP-Rh probe fluorescence polarization; AID 1947, 2009;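 active = inhibition above the screen mean inhibition plus 3 SD, computed separately per campaign, cut at about 18% in these data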;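 note: inhibitors lower polarization as less probe binds the enzyme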
PAFAH1B3 inh – PAFAH1B3 enzyme inhibitors, primary screen, biochemical, fluorescence polarization, human; 340,000 tested, 0.28% active; AID 492972, 2010; recombinant PAFAH1B3, FP-rhodamine probe; inhibition, % at 3.39 µM;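 active = inhibition above the screen-wide average of all tested compounds plus 3 SD, cut at about 25% in these data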
Target sequence (Q15102 whole entry, looked up): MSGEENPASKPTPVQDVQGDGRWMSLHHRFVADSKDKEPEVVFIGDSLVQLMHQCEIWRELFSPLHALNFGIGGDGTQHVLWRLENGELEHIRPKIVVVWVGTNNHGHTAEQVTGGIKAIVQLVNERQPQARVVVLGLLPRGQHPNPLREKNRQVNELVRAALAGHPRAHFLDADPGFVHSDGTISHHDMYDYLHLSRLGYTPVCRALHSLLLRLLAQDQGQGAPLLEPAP
PAFAH2 inh – PAFAH2 enzyme inhibitors, primary screen, biochemical, fluorescence polarization, human | inhibition, % at 3.39 µM | 340,000 tested, 0.99% active | recombinant PAFAH2, FP-rhodamine activity probe | AID 492956, 2010 | Platelet-activating factor acetylhydrolase 2, cytoplasmic (Homo sapiens), Q99487;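 active = inhibition above the mean over all tested compounds plus 3 SD, cut at about 30% in these data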;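 note: inhibitors block probe labeling of enzyme so polarization drops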
PAFAH1B2 inh – PAFAH1B2 enzyme inhibitors, primary screen, biochemical, fluorescence polarization, human | AID 492953, 2010 | Platelet-activating factor acetylhydrolase IB subunit alpha2 (Homo sapiens), P68402 | inhibition, % at 3.39 µM | recombinant PAFAH1B2, FP-rhodamine activity probe | 340,000 tested, 1.2% active;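 active = inhibition above the mean of all tested compounds plus 3 SD, cut at about 24% in these data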
Target sequence (P68402 whole entry, looked up): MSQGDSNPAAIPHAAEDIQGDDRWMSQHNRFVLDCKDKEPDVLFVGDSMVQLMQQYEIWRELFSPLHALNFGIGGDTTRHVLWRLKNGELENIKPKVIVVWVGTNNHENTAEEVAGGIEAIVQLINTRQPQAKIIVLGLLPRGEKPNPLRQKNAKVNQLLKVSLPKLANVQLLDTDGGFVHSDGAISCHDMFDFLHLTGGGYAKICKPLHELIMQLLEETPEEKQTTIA
PME-1 inh – PME-1 inhibitors via competitive probe labeling, primary screen, biochemical, fluorescence polarization, FP-Rh probe, HTS | Protein phosphatase methylesterase 1 (Homo sapiens), Q9Y570 | recombinant PME-1 | inhibition, % at 5.9 µM | 320,000 tested, 0.53% active;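 active = inhibition above the campaign mean of all compounds plus 3 SD, cut at about 26% in these data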;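 note: competitive labeling of PME-1 active site by serine hydrolase directed probe; inhibitors block probe labeling so polarization falls and inhibition rises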
Hits are given with their value; n = inactive; x = no result shown. Hits are enriched below; roughly 2.9% of the tested compounds scored in any of these assays.

SMILES	pPAFAH FP inh	Fam108B inh	PAFAH1B3 inh	PAFAH2 inh	PAFAH1B2 inh	PME-1 inh
N#Cc1ccc(CSc2nnc(NC(=O)C3CC(=O)N(c4ccc5c(c4)OCCO5)C3)s2)cc1 (stereo not drawn)	n	n	n	n	n	n
COc1ccc(C(=O)N2CCC(NC(=O)C(Cc3ccccc3OC)NC(C)=O)CC2)cc1 (stereo not drawn)	x	x	n	n	n	x
Cc1cc(NC(=O)COC(=O)c2ccc(S(=O)(=O)C(F)F)cc2)n(-c2ccccc2)n1	n	n	n	n	n	n
N#CC1=C(N)NC(SCC(=O)c2ccc(Cl)cc2)=C(C#N)C12CCCC2	n	n	n	n	n	n
CC1=NN(c2ccc(C)c(C)c2)C(=O)C1C(c1cccc(O)c1)C1C(=O)N(c2ccc(C)c(C)c2)N=C1C (stereo not drawn)	n	n	n	n	n	34
CC(=O)c1ccc(NC(=O)c2cccc(N3C(=O)c4ccccc4C3=O)c2)cc1	n	n	n	n	n	n
COC(=O)c1sccc1NC(=O)CC1C(=O)NCCN1C(=O)Nc1ccc(OCc2ccccc2)cc1 (stereo not drawn)	n	n	n	n	61	n
Oc1ccc(Br)cc1-c1cc(-c2ccc(Cl)cc2)n[nH]1	n	n	n	n	n	n
COc1ccc(/C=N/NC(=O)c2ccc(OC)c(OC)c2)cc1COc1c(F)c(F)c(F)c(F)c1F	x	x	n	n	n	x
COc1ccc(C(=O)O)cc1S(=O)(=O)N1CCCc2ccccc21	n	n	n	n	26	n
CC(=O)Nc1ccc(NC(=O)C(C)OC(=O)CSc2ccc(Br)cc2C)cc1 (stereo not drawn)	n	n	n	n	24	n
Oc1ccc(/C=N/Nc2ccnc3cc(Cl)ccc23)c(O)c1	n	n	n	n	n	27
O=C(COC(=O)c1ccc(S(=O)(=O)N2CCOCC2)cc1)NC1CCCC1	n	n	n	n	n	n
CC(=O)O/N=C1\C(=O)N(Cc2ccc(C)cc2)c2ccccc21	x	x	n	n	n	x
COc1ccc(-c2nn(-c3ccccc3)cc2C2CC(c3cccs3)=NN2C(=O)CCCC(=O)O)cc1 (stereo not drawn)	n	n	n	n	n	n
CC(NC(=O)COC(=O)C12CC3CC(CC(Br)(C3)C1)C2)c1ccccc1 (stereo not drawn)	n	x	n	n	41	x
COc1ccccc1OCc1ccc(C(=O)Nc2cc(OC)c(OC)c(OC)c2)o1	x	x	n	n	n	x
Cc1cc(NCCc2ccc(Cl)cc2)n2ncnc2n1	n	n	n	n	24.4	n
CC(Oc1ccc2c(-c3ccccc3)cc(=O)oc2c1)C(=O)N[C@H](Cc1c[nH]c2ccccc12)C(=O)O (stereo partly drawn)	n	n	n	n	76	n
CCOc1ccccc1C(=O)Nc1ccc2nc(N3CCN(c4ncccn4)CC3)cc(C)c2c1	n	n	x	x	x	n
O=c1ccc(-c2ccccc2)n[nH]1	n	n	n	n	n	n
Cc1ccc(C)c(NC(=S)N2CCCCC2CO)c1 (stereo not drawn)	n	n	n	n	n	n
COc1ccc(-c2csc(N)n2)cc1	n	n	n	n	n	n
CCCC(=O)NC(c1ccco1)c1cc([N+](=O)[O-])c2cccnc2c1O (stereo not drawn)	30	n	n	n	n	n
CCN(CC)c1ccc(NC(=O)COC(=O)CSc2ccc(Br)cc2C)cc1	n	n	n	n	n	n
SMILES	pPAFAH FP inh	Fam108B inh	PAFAH1B3 inh	PAFAH2 inh	PAFAH1B2 inh	PME-1 inh
O=C(Nc1ccc(S(=O)(=O)Nc2nccs2)cc1)c1cc(-c2ccccc2Cl)nc2ccccc12	25	n	n	n	n	n
CSc1ccc(CN2CCN(CC=C(C)C)C(CCO)C2)cc1 (stereo not drawn)	25	n	n	n	n	n
CCC(C)c1ccc(S(=O)(=O)N2CCN(C(=O)COc3ccc4c(C)cc(=O)oc4c3)CC2)cc1 (stereo not drawn)	n	n	n	n	n	38
O=C(Nc1nnc(SCc2ccc(F)cc2)s1)C1CC(=O)N(c2ccc3c(c2)OCCO3)C1 (stereo not drawn)	26	n	n	n	n	n
O=C(CSc1nccc(=O)[nH]1)Nc1cccc(S(=O)(=O)N2CCOCC2)c1	30	n	n	n	n	n
CCOC(=O)c1c(C)[nH]c(C(=O)OCc2ccccc2F)c1C	29	n	n	n	n	n
Cc1cc2cc(CNC(=O)c3ccc(S(=O)(=O)N4CCCCC4)cc3)ccc2n1C	31	n	n	n	n	n
Cc1ccc(OCc2nnc(NC(=O)c3ccco3)s2)cc1	n	n	n	n	25	n
CC(C)(c1ccccc1)c1ccc(OCC2CO2)cc1 (stereo not drawn)	25	n	n	n	n	n
NCCCC[C@@H]1NC(=O)c2cc([N+](=O)[O-])cc(I)c2SC[C@@H](C(N)=O)NC(=O)[C@H](CCC(N)=O)NC1=O	n	n	n	n	n	n
Cc1nn(CC(=O)Nc2cccc(Cl)c2)c(=O)c2cc(-c3ccccc3)nn12	n	n	n	n	n	n
CSc1ccc(C=NNc2ccc(S(=O)(=O)Nc3ccccc3C(=O)O)cc2[N+](=O)[O-])cc1	n	x	n	n	n	x
CCCCCCCCCCCCCCCC[n+]1cccc(C(=O)N(CC)CC)c1	32	n	n	n	n	n
O=C(Cn1nc(-c2ccco2)ccc1=O)Nc1ccc(Cl)c(Cl)c1	n	n	n	n	n	n
O=C(C[n+]1ccc(/C=N/O)cc1)NC(=O)Nc1ccccc1	n	x	n	n	n	n
CC1CCC2C(C1)c1sc(=O)[nH]c1SC2(C)C (stereo not drawn)	n	n	n	n	68	n
CC(C)(C)N(Cc1cc2ccccc2[nH]c1=O)C(=O)c1ccco1	n	n	n	n	n	n
COc1cc(/C=C(\C#N)C(=O)NCCc2ccccc2)cc(OC)c1O	n	n	n	n	n	n
Cc1c(C(=O)OCCOc2ccc(Br)cc2)sc(=S)n1C	n	n	n	n	28	n
COc1ccc(/C=N\NC(=S)SCN2C(=O)C3CCC(C)(C2=O)C3(C)C)cc1 (stereo not drawn)	n	n	n	n	n	n
Cc1ccc(C)c(C(=O)C(C)OC(=O)c2cccn2C)c1 (stereo not drawn)	n	n	n	n	n	n
CCOC(=O)c1ccc(NC(=O)C2(c3ccc(Cl)cc3)CCCC2)cc1	n	n	n	n	29	n
O=C(O)c1cc(NS(=O)(=O)c2cccs2)cc(NS(=O)(=O)c2cccs2)c1	n	x	n	n	25	n
Cc1ccc(C)c(S(=O)(=O)NCCOC(=O)Nc2sc(=S)n(C)c2C)c1	n	n	n	n	n	n
COc1cc(OC)c(NC(=S)Nc2cc(Cl)cc(Cl)c2)cc1Cl	n	21	n	n	n	n

Compound activity from PubChem BioAssay.
